# Pf growth 48h = P. falciparum growth inhibition at 48 hours (one generation) | P. falciparum luciferase growth in erythrocytes, 48 h | Potency, µM (series often up to 28.7 µM), for inactives: at the top dose activity change, negative = inhibition, actives largely listed as inhibitors | AID 504832 | 5.9% of 310,000 active; further: potency means the concentration at half of the fitted maximal effect; on the % scale 0 is the no-effect control and ±100 the full control effect
#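 Growth was read as firefly luciferase luminescence after a 48 h, 37 C, 5% CO2 exposure of compounds to reporter-bearing P. falciparum cultures (0.1% parasitemia, 2% hematocrit final) in Albumax-supplemented RPMI 1640.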
# Pf growth 96h = P. falciparum growth inhibition at 96 hours. P. falciparum luciferase reporter growth, 96 h. Potency, µM (top dose mostly 28.7 µM), inactives show top-dose activity change, negative = inhibition, actives largely listed as inhibitors. 6.9% of 320,000 active. AID 504834; further: potency means the concentration at half of the fitted maximal effect; on the % scale 0 is the no-effect control and ±100 the full control effect
#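 Compounds incubated with erythrocytes infected by luciferase-expressing P. falciparum (2% hematocrit, 0.05% parasitemia final) for 96 hours, 37 C in 5% CO2. Growth inhibition scored as decreased luciferase luminescence.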
# NS1 function inh = inhibitors of influenza NS1 protein function; Potency, µM (top dose mostly 46.1 µM), without a hit: top-dose activity, positive = more growth; 0.4% of 270,000 active; AID 2326; calls by dose curve; further: potency means the concentration at half of the fitted maximal effect; actives are rising curves; nearly all actives have a fitted effect of over 50% in size
#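 Recovery from NS1-induced slow growth read by OD600 in budding yeast switched to galactose assay medium (pH 6.0, -URA) at 1:100 dilution. Compound 23 nl per well; the matching strain lacking NS1 serves as control.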
# SARS PLP yeast = inhibitors of SARS-CoV papain-like protease in yeast | S. cerevisiae expressing SARS-CoV PLpro, growth rescue | AID 485353 | Potency, µM (doses to about 32.9 µM), for the others: top-dose activity, positive = growth rescue, usual class: activators | 0.19% of 330,000 active; calls by dose curve; further: potency means the concentration at half of the fitted maximal effect; 0% is about no effect; nearly all actives have a fitted effect of over 55% in size
# Shiga inhibitor = inhibitors of Shiga toxin in Vero cells. Vero cells, Shiga toxin protein synthesis inhibition reporter. inhibition, % at 38.7 µM. 9.2% of 290,000 active. AID 2315; in the data active means inhibition mostly above about 28%, no sharp cut-off; inactive means mostly below about 43%; further: 0% is about no effect
# CHX counter = counter-screen for Shiga toxin inhibitors: cycloheximide protein synthesis inhibition; max response, %; cell reporter, cycloheximide protein synthesis inhibition counterscreen; 12% of 300,000 active; in the data active means max response mostly above about 13%, no sharp cut-off; inactive means mostly below about 14%; further: read at 38.3 µM for the half of the compounds with a filed dose; 0% is about no effect
# Starred values were filed as active, the others as inactive; ? = inconclusive; / = no result given; [ ] = dose if it differs, or a comment. Compounds with a hit are over-represented: about 21% of the library has one in this group of screens. Unless noted, the call rests on the fitted dose curve; in most records, active means well fitted inhibition curve with a large enough effect; inconclusive means small, poorly fitted or top-dose-only effect, or another doubt; inactive means no such curve, though single readings can be large or run the other way.
SMILES,Pf growth 48h,Pf growth 96h,NS1 function inh,SARS PLP yeast,Shiga inhibitor,CHX counter
O=C(c1cccs1)N1CCn2c1nc1ccccc12,105%,-2%,-67%,?,56*,41*
Nc1nc(CSC(=S)N2CCOCC2)nc(Nc2ccccc2)n1,196%,13%,14%,21%,94*,54*
O=C(O)CCSc1ncnc2nc[nH]c12,/,/,3%,/,/,/
C=CCN=c1scc(C)n1/N=C/c1ccc(O)c(O)c1,?,2%,/,0%,65*,37*
O=C(Nc1ccccc1N1CCOCC1)c1ccc(Cl)c(S(=O)(=O)N2CCCC2)c1,?,?,/,-7%,/,/
COC(=O)CCCC1=CC2=C(c3ccccc3)C(=O)C(C)(OC(=O)C3CCCC3)C(=O)C2=CN1CCCCO (configuration not stated),?,?,-2%,1%,5,-2
CCn1c(CNC(=O)c2ccco2)nnc1SCC(=O)c1ccc(F)cc1,43%,?,-4%,0%,11,-3
Cc1ccc(C(=O)/C=C/c2ccc(F)cc2)o1,8%,?,-43%,-17%,76*,60*
O=C(C1CCCN(S(=O)(=O)c2cccc3nsnc23)C1)N1CCN(c2ccccn2)CC1 (configuration not stated),12µM*,67%,-21%,-3%,-8,13
C/C(=N\NC(=O)c1ccc2c(c1)OCO2)c1ccc(O)cc1,52%,0%,-9%,-2%,41*,33*
C=CCn1c(O)c(N=NC(=S)Nc2cccc(OC)c2)c2ccccc21,3.7µM*,?,5%,20%,-8,-3
COc1ccc(S(=O)(=O)N2CCC(C(=O)Nc3cc(Cl)ccc3N3CCOCC3)CC2)cc1OC,?,?,/,2%,/,/
Cc1ccc(S(=O)(=O)N2CCN(C(=O)c3ccc(COc4ccccc4)o3)CC2)cc1,12µM*,9.3µM*,/,0%,/,/
CCOC(=O)c1sc(N)c(C(=O)OC)c1C,81%,22%,-11%,-3%,64*,33*
Cc1ccc2occ(CN3CCN(Cc4ccccc4)CC3)c(=O)c2c1,59%,134%,1%,-1%,61*,42*
CCN(CC)c1ccc(/C=N/NC(=O)c2c(-c3ccccc3)noc2C)cc1,-5%,-6%,-8%,3%,-12,-5
O=C(Nc1ccc(Cl)c(Cl)c1)N1CCCCCC1,60%,40%,6%,1%,90*,51*
CCn1c(SCc2ccccc2)nnc1C1CCCCC1,?,9.3µM*,-18%,18%,-28,0
COC(=O)c1ccc(NC(=S)NC2CCCCC2)cc1,-13%,19%,1%,7%,41*,23
O=C(NNC(=S)Nc1ccccc1)C1CCCCC1,339%,-8%,/,2%,10,2
COc1ccc2nc(N3CCC(C)CC3)c(C#N)cc2c1,107%,/,-14%,-18%,92*,44*
O=C1C=C(/C=C/C2C=CC=CC2)C[C@@H](c2ccc(Cl)cc2)C1 (some centres not stated),?,?,/,-1%,/,/
Cc1ccc(NC(=O)c2oc3ccccc3c2NC(=O)C2CCCO2)cc1C (configuration not stated),?,?,/,-5%,100*,42*
COc1cccc(NC(=O)CN2C(=O)NC(Cc3c[nH]c4ccccc34)C2=O)c1 (configuration not stated),/,/,/,1%,/,/
COC(=O)C1=C(C)Nc2nc(SCc3ccccc3)[nH]c(=O)c2C1c1cccs1 (configuration not stated),-6%,-5%,20%,-7%,-12,-1
SMILES,Pf growth 48h,Pf growth 96h,NS1 function inh,SARS PLP yeast,Shiga inhibitor,CHX counter
CCN1CCN(CCNC(=O)Nc2ccc([N+](=O)[O-])cc2)CC1,-20%,-2%,-5%,0%,-5,-3
CCN(C(=O)CN1C(=O)S/C(=C\c2ccc(Cl)cc2)C1=O)C1CCS(=O)(=O)C1 (configuration not stated),0%,27%,7%,-2%,-11,-2
O=C(NNc1ccc(C(F)(F)F)cc1[N+](=O)[O-])c1ccc(NS(=O)(=O)c2ccc(F)cc2)cc1,?,8.3µM*,11%,-4%,-6,-3
O=C(C[n+]1cc(-c2ccccc2)n2c1CCC2)Nc1nc(-c2ccc(F)cc2)cs1,?,10µM*,5%,12%,-4,-5
CC1(C)C=C(c2ccc(C(=O)O)s2)CC(C)(C)N1,-2%,74%,11%,8%,6,-4
COc1ccc(CN(C(C)=O)c2ccccc2C(=O)O)cc1,7%,20%,2%,0%,-10,2

# From PubChem BioAssay
